This is a sample that favours compounds with a hit; in the whole collection about 3.4% have one here.
GPR151 ag: activators of human GPR151, primary screen, cell-based, PathHunter beta-arrestin, luminescence; activation, % at 11.2 µM; PathHunter beta-arrestin GPR151 cells; AID 1508602, 2020; 650,000 tested, 1% active; in the data active = activation above about 4.9%;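 also: 0% = median of compound wells and 100% = cells with positive control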
Target sequence (Q8TDV0 whole entry, looked up): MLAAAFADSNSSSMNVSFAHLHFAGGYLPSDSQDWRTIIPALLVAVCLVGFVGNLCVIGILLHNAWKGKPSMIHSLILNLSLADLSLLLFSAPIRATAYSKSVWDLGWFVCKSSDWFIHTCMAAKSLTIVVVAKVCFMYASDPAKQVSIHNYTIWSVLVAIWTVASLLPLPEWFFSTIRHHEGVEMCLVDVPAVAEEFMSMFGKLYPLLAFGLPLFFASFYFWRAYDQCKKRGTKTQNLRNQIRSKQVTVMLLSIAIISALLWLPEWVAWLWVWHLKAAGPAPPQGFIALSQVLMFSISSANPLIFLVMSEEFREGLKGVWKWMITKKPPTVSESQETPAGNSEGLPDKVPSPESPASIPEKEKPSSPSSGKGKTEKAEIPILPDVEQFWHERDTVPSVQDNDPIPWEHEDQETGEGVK
MITF primary: MITF inhibitors, primary screen, biochemical, AlphaScreen, human; 650,000 tested, 0.91% active; inhibition, % at 2.6 µM; AlphaScreen MITF homodimerization, bead proximity signal; in the data active = inhibition above about 50%;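 also: 0% = vehicle wells with protein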
TEAD-YAP inh: TEAD-YAP interaction inhibition, primary screen, TEAD-YAP interaction inhibitor project, luminescence, HEK-TIYL cells; inhibition, % at 9.12 µM; 640,000 tested, 1.4% active; TEAD-Gal4/YAP UAS-luciferase luminescence; AID 1259422, 2018; in the data active = inhibition above about 32%;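 also: 0% = median of test compound wells and 100% = reference inhibitor wells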
FBW7 act: FBW7 E3 ligase activators, primary screen, biochemical, AlphaScreen, human; AlphaScreen FBW7–phospho-cyclin E peptide binding, activator screen; 650,000 tested, 0.13% active; F-box/WD repeat-containing protein 7 (Homo sapiens), Q969H0; normalized activity (activation), % at 26.1 µM; in the data active = normalized activity above about 1.9%;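 also: purified mutant Fbw7 with reduced substrate affinity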
GPR151 confirm: GPR151 activators, triplicate retest, confirmation, cell-based, PathHunter beta-arrestin, luminescence; shares compounds with GPR151 ag; GPR151 PathHunter beta-arrestin cells, 90 min; % of EA-reagent control over plate median; activation, % at 11.2 µM; 6,700 tested, under 10 active; AID 1508609, 2020;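 active = mean percent activation across replicates above the confirmation screen cutoff of 4.91%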
GPR119 ag: GPR119 activators in beta-arrestin cells, counter-screen for GPR151 activator project, cell-based, PathHunter beta-arrestin, luminescence, triplicate; shares compounds with GPR151 ag; 6,700 tested, 0.3% active; activation, % at 11.2 µM; 90 min; 0 = compound-well median, 100 = enzyme-acceptor control; AID 1508611, 2020;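 active = mean percent activation in the counterscreen above 29.09%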;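 also: counterscreen on off-target GPR119 to flag nonselective hits from the GPR151 activator screen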
The depositor's hits bear a star; . = no result shown; ! = a repeat was not active.

SMILES | GPR151 ag | MITF primary | TEAD-YAP inh | FBW7 act | GPR151 confirm | GPR119 ag
CN1CCN(CC(O)Cn2cc(/C=C/C(=O)c3cccs3)c3ccccc32)CC1 (centres undefined) | -3 | 5 | 12 | 0 | . | .
O=C(c1ccc2c(c1)C1C=CCC1C(c1ccc(Cl)cc1)N2)N1CCOCC1 (centres undefined) | -1 | 6 | -7 | 0 | . | .
CC(=O)Nc1ccc(/C=C(\c2nc3ccccc3[nH]2)S(=O)(=O)c2ccccc2)cc1 | 6.6* | 6 | -3 | 0 | 0 | 3
N/C(=N\OC(=O)c1ccccc1Br)c1ccc(Cl)cc1 | 0 | 6 | -54 | 0 | . | .
COc1cc(NC(=O)NCc2cccs2)c2ncccc2c1 | 5.6* | -1 | 8 | -1 | 0 | -4
CNc1ccccc1P(=O)(O)O | 6.3* | -3 | 4 | 0 | 1 | -1
CCOc1ccc(OCCCNCCO)cc1 | -2 | 18 | 13 | 0 | . | .
COC(=O)CCC(=O)Nc1ccccc1NC(=O)CCC(=O)OC | 5.0* | 5 | 0 | 0 | 0 | 10
Cc1cc(C)nc(N2CCC(N(CC3CC3)C(=O)NC(C)C)CC2)n1 | 0 | 10 | 10 | 0 | . | .
O=C(COc1ccc(Cl)cc1)NC(=O)NCc1ccco1 | -1 | -17 | 8 | 0 | . | .
O=C(CSc1nnnn1-c1ccc(F)cc1F)N1CCOCC1 | 5.5* | 12 | -11 | 0 | 2 | 12
O=C1COc2cc(S(=O)(=O)CCC(=O)N3CCCCCC3)ccc2N1 | 5.1* | 8 | 4 | 0 | 1 | -3
Cc1ccc(C(=O)Nc2cnn(-c3ccc(C(=O)N4CCSCC4)cc3)c2)c(C)c1 | -1 | -19 | 1 | 0 | . | .
O=C(CSc1nccn1Cc1ccc(F)cc1)Nc1nccs1 | 7.0* | -7 | -16 | 0 | 0 | -2
Cn1c(=O)c2c(nc(NCCO)n2Cc2ccccc2F)n(C)c1=O | 16* | 22 | 25 | 0 | -1 | 6
CCC(C)NC(=O)c1ccc(Cn2c(=O)[nH]c3cc(OC)c(OC)cc3c2=O)cc1 (centres undefined) | 0 | 13 | 4 | 0 | . | .
Cc1cc(Nc2ccc(Oc3ccccc3)cc2)nc(NCCCN2CCCC2=O)n1 | 6.8* | 5 | 15 | 0 | -1 | 3
CC(C)c1nnc(-c2cc3ccccc3n2Cc2ccccc2)o1 | 5.6* | -11 | -6 | 0 | -1 | -13
COC(=O)c1ccc2c(=O)n(CCc3ccc(S(N)(=O)=O)cc3)c(SCC(=O)c3ccccc3)nc2c1 | -1 | -7 | -5 | 0 | . | .
NC(=O)NC(c1ccccc1)c1cccc(Cl)c1 (centres undefined) | 0 | 17 | 1 | 1 | . | .
CCCN1C(=O)CC(c2ccco2)Sc2ccccc21 (centres undefined) | 5.3* | 4 | 1 | 0 | -1 | -1
COCCN(CCOC)S(=O)(=O)c1ccc(C(=O)Nc2nc(-c3ccncc3)cs2)cc1 | 8.8* | -9 | -3 | 0 | 1 | 13
O=C(COC(=O)Cn1c(C(F)(F)F)nc2ccccc21)NNC(=O)c1cccs1 | -2 | 13 | 0 | 1 | . | .
CC(C)NC(=O)c1cnc(N2CCCC2)nc1 | 0 | -5 | -3 | 0 | . | .
O=C(O)CCCC(=O)N1CCC(N2C(=O)Cc3ccccc32)CC1 | 9.2* | -6 | -6 | 0 | -1 | -11
SMILES | GPR151 ag | MITF primary | TEAD-YAP inh | FBW7 act | GPR151 confirm | GPR119 ag
Cc1cccc(NC(=O)CCC2CCN(C(=O)c3cc(C)nc(C)n3)CC2)c1 | 5.2* | 8 | 4 | 0 | 1 | 14
CCOc1cc(-c2cc(OCC)c3c(C)oc(C)c3c(=O)c2)ccc1O | 0 | -7 | -7 | 0 | . | .
COCc1ccc(CN2CCCC(N(C)CCc3ccccc3)C2)o1 (centres undefined) | 5.1* | 6 | -8 | 0 | -1 | -6
O=C(NCCc1ccc(O)cc1)c1cnc(-c2ccc(N3CCOCC3)nc2)s1 | 5.1* | -2 | 0 | 0 | -1 | -4
CC(C)n1cnc2c(NCCN3CCOCC3)nc(Nc3ccc(-n4ccnc4)cc3)nc21 | 6.2* | 12 | 15 | 0 | -2 | -15
COc1cc(Nc2nc(NCCN(C(C)C)C(C)C)c3ncn(-c4ccsc4)c3n2)cc(OC)c1OC | -1 | -3 | 9 | 0 | . | .
Cc1ccc(N(C(C)C(=O)NCc2ccccn2)S(C)(=O)=O)cc1C (centres undefined) | 5.4* | 7 | -3 | 0 | 1 | 11
Cc1ccc(Cl)cc1NC(=O)CN(c1ccc(Cl)cc1)S(C)(=O)=O | -1 | 1 | 13 | 0 | . | .
CC1CCCC(C)N1C(=O)Cn1c(C(F)(F)F)nc2ccccc21 (centres undefined) | 12* | 17 | 10 | 0 | 1 | 0
COc1cccc(-c2nc3ccccc3c(=O)n2NC(=O)c2ccc(C(C)(C)C)cc2)c1 | 0 | 2 | 0 | 0 | . | .
Cc1c(C(=O)Nc2nc3ccccc3s2)sc2ncn(CC(=O)N3CC(C)CC(C)C3)c(=O)c12 (centres undefined) | -1 | 3 | 0 | 0 | . | .
CC1CCCC(C)N1c1nnc(NC(=O)c2csc3c2CCCC3)s1 (centres undefined) | 5.8* | -10 | -15 | 0 | -1 | 8
Cc1ccc(C)c(NC(=O)c2c(-c3c(Cl)cccc3Cl)noc2C)c1 | 1 | 9 | 7 | 1 | . | .
COc1ccc(CCN(C)C2CCCN(Cc3ccoc3)C2)cc1OC (centres undefined) | 0 | 11 | 11 | 0 | . | .
O=c1/c(=C/c2cccc([N+](=O)[O-])c2)sc2n1C(c1ccccc1)C(c1ccccc1)=NN=2 (centres undefined) | 0 | 7 | 4 | 0 | . | .
CCCN1C(=O)/C(=C2/C(=O)N(C)c3ccccc32)SC1=S | 0 | 3 | 6 | 0 | . | .
Cc1ccc(C2=C/C(=C/c3ccccn3)C(=O)O2)c(C)c1 | 5.3* | 1 | -44 | 0 | 2 | -9
O=C(Nc1ccc2c(c1)OCO2)c1csc(N2CCN(Cc3ccc4c(c3)OCO4)CC2)n1 | 6.4* | 0 | 4 | 0 | 1 | 6
O=C(NNC(=O)c1c(O)c2ccccc2[nH]c1=O)c1cccc([N+](=O)[O-])c1 | -1 | 9 | 1 | 0 | . | .
CCOC(=O)c1c(NC(=O)CNCC(O)CO)sc(C)c1C (centres undefined) | 5.3* | -11 | -16 | 0 | 1 | 5
O=C1OC(c2ccc([N+](=O)[O-])cc2)=N/C1=C\c1ccc2c(c1)OCO2 | 3 | 2 | -4 | 0 | . | .
COC(=O)C1=C(C)NC2=C(C(=O)CCC2)C1c1cc(OC)c(OC)cc1[N+](=O)[O-] (centres undefined) | 0 | 0 | 10 | 0 | . | .

High-throughput results: PubChem, The Scripps Research Institute Molecular Screening Center
